# Measured values taken from PubChem BioAssay (NCI).
# About 83,000 compounds went through this panel and 20% of them were active in at least one assay; those are over-represented in the sample as a whole.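 Cells were grown in 96-well plates and exposed to the test compound at a single concentration for 48 hours; results are reported as percent growth, with values below 10 considered active.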 Unmarked numbers belong to inactive results. Calls of active or inactive are those of the source.
# Test system: RPMI-8226 leukemia
# Experiment: NCI-60 one-dose screen, 48 h (100 = growth as untreated, 0 = no growth, -100 = all killed)
# Settings: 10 µM unless noted
row,Compound,growth
1,CC(Br)C(O)c1cc2c(cc1Br)OCO2 (configuration not stated),101%
2,OC1CC2c3ccccc3C1c1ccccc12 (configuration not stated),104%
3,Cc1cc(C)c(S(=O)(=O)N2CCN(c3cc4c(cc3F)c(=O)c(C(=O)O)cn4C3CC3)CC2)c(C)c1,22.4%
4,O=C(c1ccccc1)C(Cl)C(Cl)c1ccccc1 (configuration not stated),-5.33% (active)
5,Cc1cc(Cl)ccc1OC(C)C(=O)Nc1nnc(C2CC2)s1 (configuration not stated),89.6%
6,Cc1sc2nc(CSc3nnc(-c4ccco4)o3)[nH]c(=O)c2c1C,67.3%
7,CCCCCCCCCCCCCCCCCCOc1cccc(CCOP(=O)(O)OCC[N+](C)(C)C)c1,86.9%
8,C=CCOc1ccc(/C(O)=C2\C(=O)C(=O)N(c3nccs3)C2c2ccccc2F)cc1 (configuration not stated),136%
9,Cc1ccc(Oc2nc3ccccc3cc2-c2nnc(Cn3c(COc4ccccc4)nc4ccccc43)o2)cc1,-4.32% (active)
10,CCOC(=O)c1cc(/C(=N\O)c2cc(OC)c(OC)c(OC)c2)n2cc(C)cc(C)c12,17.6%
11,NC(=O)c1ccc2c(c1)OCO2,106%
12,NC(=O)NNC(=O)c1ccccc1,103%
13,O=c1c2cccc3c(Nc4ccc(F)cc4)ccc(c32)c2nc3ccccc3n12,57.4%
14,C=C1C(=O)O[C@H]2[C@H]1CC/C(COC(=O)NCc1cc(OC)c(OC)c(OC)c1)=C\CC[C@@]1(C)O[C@@H]21,43.6%
15,Cc1cc(C(=O)O)c(N)c(C)n1,103%
16,Cc1ccc(Nc2ncnc3c2sc2ncccc23)cc1,105%
17,O=C1CCC(=O)N1Cc1ccccc1,109%
18,COc1ncc(-c2ccc3ncnc(Nc4cccc(Cl)c4)c3c2)cc1NS(=O)(=O)C1CC1,26.7%
19,O=C(Nc1ccc(I)cc1)c1cccc([N+](=O)[O-])c1O,6.95% (active)

row,Compound,growth
1,COc1cc(NC(=O)CCl)ccc(=O)c1,85.4%
2,COc1ccc(/C=C/c2nc(N3CCOCC3)c3nc(Cl)c(Cl)cc3n2)cc1OC,98.7%
3,CCCCCCCC/C=C\CCCCCCCCOc1ccccc1CCOP(=O)(O)OCC[N+](C)(C)C,-0.933% (active)
4,COC(=O)c1ccc(C)cc1,102%
5,COc1ccc(/C(=N/O)c2cc(OC)c(OC)c(OC)c2)c(OC)c1N,32%
6,COc1ccc(C2CC(=O)Nc3c2c(C)nn3-c2nc3ccccc3[nH]2)cc1OC (configuration not stated),85.4%
7,C=C1C(=O)O[C@H]2[C@H]1CC/C(COC(=O)NCCc1cccc(OC)c1)=C\CC[C@@]1(C)O[C@@H]21,25.1%
8,CCN(Cc1ccccc1)c1ccc(SC#N)cc1,80.3%
9,Cc1ccc2c(c1)C(C)Cc1c(ncnc1-n1cnc3ccccc31)N2C (configuration not stated),21.8%
10,Cc1nc2sccn2c1-c1csc(Nc2ccccc2Cl)n1,38.9%
11,C=CCc1cc(Cl)cc2c(OC(C)=O)c(C(C)=O)c(-c3ccccc3)nc12,97.4%
12,Cc1nc2scc(-c3ccccc3)n2c(=O)c1CCO,102%
13,COc1ccc(/C=C\c2cc(OC)c(OC)c(OC)c2)c(NS(=O)(=O)c2ccc(C(C)(C)C)cc2)c1O,27.9%
14,CCCCCCOc1ccc(C2(Cl)c3ccccc3N(C)c3ccccc32)cc1,47.5%
15,CC(C)C[C@H](NC(=O)[C@H](Cc1ccccc1)n1ccc(N2CCCCC2)cc1=O)B(O)O,-10.5% (active)
16,Cc1ccccc1C(=O)c1ccccc1C(=O)O,102%
17,CC1CCc2c(sc(NC(=O)CSc3nnc4ccccn34)c2C(N)=O)C1 (configuration not stated),119%
18,COc1ccc2c(c1)C=CC(C#N)N2C(=O)c1ccccc1 (configuration not stated),22%
